In all, about 340,000 compounds went through this assay and about 3,300 (0.97%) were called active. Not shown: some 9% with an inconclusive outcome. Calls come from the whole dose curve; as a rule, active = well fitted inhibition curve with a large enough effect; inconclusive = small, poorly fitted or top-dose-only effect, or effect the other way; inactive = flat fitted curve, though single readings scatter. The list shows a part of the results.
Assay: qHTS Assay for Modulators of miRNAs and/or Inhibitors of miR-21; note: nearly all actives have a fitted effect of over 55% in size
Conditions: HeLa miR-21-FLuc reporter, luciferase luminescence, 48 h; actives lower the signal
Text: MLSCN Grant: 1 R21 NS059478-01 Assay Provider: Qihong Huang, The Wistar Institute NCGC Assay Overview: MicroRNAs (miRNAs) are endogenously encoded small (~20-25 nucleotides), nonprotein-coding RNAs that are involved in post-transcriptional repression of target messenger RNAs (mRNAs) (Le and Hannon, 2004). Estimated to be involved in the regulation of 30% of all protein-coding mRNAs (Filipowicz et al., 2008), miRNAs play a significant role in many biological processes including cellular differentiation and tissue development (Ghildiyal and Zamore, 2009).
NCGC Assay Protocol Summary: Reagents: HeLa cells stably expressing firefly luciferase (FLuc) under the control of a CMV promoter (upstream) and a miR-21 binding sequence directly downstream of the gene. These cells endogenously express miR-21. Control compounds used were compound C3 (provided by collaborator), N6-phenyladenosine (MP Biomedicals, 0215379625), and DMSO. Assay Summary: 6uL of HeLa miR-21-FLuc cells in assay buffer (DMEM, Invitrogen #21063-029; 10% FBS, HyClone #SH30071.03) were dispensed at 2000cells/well (3.3 x 10^5 cells/mL) into Greiner solid-white TC-treated 1536-well plates using a Multidrop Combi (Thermo Fisher Scientific). Plates were incubated for one hour at 37 degree Celsius, 95% humidity, 5% CO2. These assay plates were then treated with 23nL of compound or DMSO using a Kalypsys pin tool, which allows for delivery of a 24-point titration of each compound to the assay plate, with a final compound concentration ranging from approximately 40uM to 5pM. Assay plates were then incubated for 48 hours. After incubation, plates were allowed to come to RT for one hour prior to delivery of 3uL of 3X luciferase detection reagent. After a 15 minute incubation to allow for cell lysis, luciferase activity was measured using a ViewLux CCD imager (PerkinElmer), with an average exposure time of 2-12 seconds. Keywords: NIH Roadmap, MLPCN, MLSMR, qHTS, miR-21, microRNA, firefly luciferase, FLuc.
Potency is the fitted concentration of half-maximal effect.

Potency, active:
CN1CCc2c(sc(/N=C/c3cc(Cl)ccc3O)c2C#N)C1 6.56 µM
CCc1cc2c(=O)n(-c3ccccc3)cnc2s1 13.1 µM
C=CCN(C(=O)c1oc2c(Cl)cc(C)cc2c1C)C1CCS(=O)(=O)C1 (stereo not drawn) 10.4 µM
CC1CCN(c2nc3ccc(C(=O)NCCCN4CCCCC4)cc3s2)CC1 0.0927 µM
COc1cc(SC)ccc1C(=O)Nc1ccc2c(c1)CCC2 1.31 µM
CCn1cnc2cc(NCc3ccccc3Cl)ccc21 11.7 µM
CC1CCCC(C)N1C(=O)c1cc(-c2cccs2)on1 (stereo not drawn) 16.5 µM
O=C(COC(=O)C1CC1)Nc1ccc(N=Nc2ccccc2)cc1 1.85 µM
Cc1cccc(-n2nnc(-c3nc(-c4cccs4)no3)c2N)c1 0.329 µM
CCN1CCC2(CC1)Oc1c(OC)cccc1C1CC(c3cccnc3)=NN12 (stereo not drawn) 11.7 µM
COc1cc(/C=N/O)ccc1OCc1ccc([N+](=O)[O-])cc1 3.29 µM
CN(C(=O)c1cccc(COc2ccc(Cl)cc2Cl)c1)c1ccccc1 2.61 µM
Cc1nc(SCc2ccccc2)nc2c1CCC2 5.85 µM
COc1cc2ccccc2cc1C(=O)Nc1ccc(N2CCN(C)CC2)cc1 7.36 µM
NC(=O)c1ccccc1N/C=C/C(=O)c1cccs1 0.521 µM
Cn1/c(=N/N=C/c2ccccn2)sc2ccccc21 2.07 µM
Cc1ccc(-c2cc(C(=O)Nc3cccnc3)[nH]n2)c(O)c1C 2.93 µM
CCOc1cc(CNC(=O)c2ccc(NC(=O)c3nsc4ccccc34)cc2)ccc1OC 0.585 µM
Cc1c(/C=C/C(=O)c2ccc(O)cc2)cnn1C 18.5 µM
COc1cccc(N=Nc2c(N)[nH][nH]c2=O)c1 7.36 µM
Cc1cc(N)ccc1N=Nc1c(C)n(C)n(-c2ccccc2)c1=O 14.7 µM
Cc1cccc(S(=O)(=O)Nc2ccc(-c3nc4ccc(C)cc4s3)cc2)c1 2.07 µM
N#Cc1c(N2CCOCC2)nsc1-c1ccc(C(F)(F)F)cc1 5.85 µM
CCN(CC)c1ccc(/C=C(/C#N)C(=O)NCc2ccccc2)o1 10.4 µM
COC(=O)c1ccc(N=NNc2ccc(C(=O)OC)cc2)cc1 0.208 µM
CCOC(=O)c1sc2nc3c(cc2c1N)COC(C(C)C)C3 (stereo not drawn) 0.0414 µM
N=c1nc(N)nc2n1NC(c1ccc(F)cc1)=CS2 16.5 µM
O=C(Cn1nnc(-c2ccc3c(c2)OCO3)n1)Nc1ccccc1C(=O)O 14.7 µM
COc1cc2ccccc2cc1C(=O)Nc1ccccc1C 3.29 µM
Cc1ccccc1C(=O)Nc1nnc(S(=O)(=O)N2CCCCCC2)s1 1.65 µM
O=[N+]([O-])c1ccc(/C=N/N2CCCCC2)cc1 5.21 µM
CCc1cc2cc(C(=O)Nc3ccc(F)cc3)sc2s1 1.65 µM
COC(=O)N/N=C\c1c(C)nn(-c2ccccc2)c1Cl 7.36 µM
Cc1cccc(OCC(=O)O/N=C(\N)c2ccccn2)c1C 6.56 µM
COc1ccc(-c2coc3cc(O)ccc3c2=O)cc1OC 13.1 µM
Cc1cc(=O)[nH]c(N/N=C/c2cc(C)n(-c3ccccc3)c2C)n1 3.29 µM
COc1cc(/C=C/c2ccc(O)cc2)cc(OC)c1 2.93 µM
COc1ccc(OCCn2c(=O)sc3ccccc32)cc1 14.7 µM
Cc1cc(C(=O)Nc2nc3ccc(Cl)cc3s2)nn1C 0.927 µM
O=C(CSc1ncccc1-c1nc2ccccc2[nH]1)N1CCc2ccccc21 5.21 µM
O=C(NCCc1cccs1)c1ccc(Cl)c(Cl)c1 2.07 µM
C=CCn1c(SCC(=O)Nc2ccc(-c3nc4ccc(C)cc4s3)cc2)nnc1-c1ccncc1 8.26 µM
CN(C)c1ccc(/C=C/c2nnnn2-c2ccccc2)cc1 1.65 µM
COc1ccc(C(=O)Nc2nnc(S(=O)(=O)N3CCC(C)CC3)s2)cc1OC 0.464 µM
CC(=O)N1CCC(=NNC(=O)c2cccs2)CC1 3.69 µM
N/C(=N\OC(=O)CSc1ccccc1)c1ccc([N+](=O)[O-])cc1 4.65 µM
Clc1ccc2c(c1)C1OCCC1C(c1ccco1)N2 (stereo not drawn) 6.56 µM
O=C(CC1CCCCC1)Nc1nc2ccccc2s1 1.85 µM
N#Cc1c(/N=C/c2cccs2)sc2c1CCCCC2 0.464 µM
O=C(NC1CCCC1)c1cc(-c2ccccc2Cl)on1 1.65 µM
O=C(COc1ccc2ccccc2c1Br)NC(=S)Nc1cccc(CO)c1 20.7 µM
COc1cccc(/C=C2\CCC(C3CCCC3)C2=O)c1OC (stereo not drawn) 4.14 µM
Cc1ccc2c(C)c(C(=O)N(C)C(C)c3ccon3)oc2c1C (stereo not drawn) 16.5 µM
O=C(/C=C\c1ccco1)c1ccc(NC(=O)c2ccco2)cc1 13.1 µM
Cc1ccccc1OCC1Cc2c(nc(N)c(C#N)c2N)O1 (stereo not drawn) 14.7 µM
O=C(NC1CCCCC1)c1cc(-c2ccc(O)cc2)on1 2.93 µM
O=[N+]([O-])c1ccccc1OCCCn1cnc2ccccc21 2.93 µM
C/C(=N\NC(=O)COc1ccccc1F)c1cc2ccccc2o1 8.26 µM
COCCNC(=O)c1ccc2c(c1)ncn2-c1ccc(F)c(F)c1 16.5 µM
Cc1cc2ncc(-c3ccccc3)nc2cc1C 0.656 µM
COc1ccc(/C(N)=N/OC(=O)CSc2ccccc2)cc1OC 8.26 µM
Cc1ccc(N2C(=O)c3ccccc3NC2(C(=O)O)c2ccccc2)cc1Cl (stereo not drawn) 2.93 µM
COc1cc(NC(=O)c2cc(-c3cccc(OC)c3)n[nH]2)cc(OC)c1 3.29 µM
NS(=O)(=O)c1cccc(NC(=O)CCSc2ccccc2Cl)c1 10.4 µM
CC(=O)c1sc2nc(-c3cccs3)ccc2c1N 14.7 µM
Nc1c(-c2ccc3c(c2)OCCO3)oc2ccccc2c1=O 2.93 µM
Brc1ccc(-c2nnc(Cc3ccccc3)o2)cc1 13.1 µM
COC(=O)c1sc(-c2ccc(Cl)cc2)cc1N 4.14 µM
O=c1c2ccccc2nnn1CSc1nc2ccccc2[nH]1 4.65 µM
CCC(CC)C(=O)Nc1nnc(S(=O)(=O)N2c3ccccc3CC2C)s1 (stereo not drawn) 2.61 µM
N#Cc1c(N)nc2c(c1N)CC(COc1ccccc1)O2 (stereo not drawn) 7.36 µM
O=C(c1cnsn1)N1CCC(CO)(Cc2cccc(F)c2)CC1 14.7 µM
Fc1cccc(CSc2ccc(-c3ccco3)nn2)c1 16.5 µM
CSc1ccc(CNC(=O)c2ccc(NC(=O)c3nsc4ccccc34)cc2)cc1 0.585 µM
Cc1nc2c(-c3ccccc3)c(C)nn2c(N)c1-c1ccccc1 1.85 µM
CCN(CC)C(=O)c1cc(-c2ccccc2OC)on1 13.1 µM
O=C(COc1ccccc1[N+](=O)[O-])Nc1ccc(Br)cc1 3.29 µM
COc1ccc(-c2nnc(SCC(=O)c3ccc[nH]3)n2-c2ccccc2)cc1 13.1 µM
O=C(COc1ccc(Br)cc1Br)NC(=S)Nc1cccc(CO)c1 1.65 µM
CCCC(=O)N1c2ccc(-c3csc(N)n3)cc2CC1C (stereo not drawn) 1.85 µM
CCOC(=O)N/N=C/C(Cl)=C/c1ccccc1 10.4 µM
O=C(c1ccc(F)cc1)N1CCC(c2ccccc2)C1 (stereo not drawn) 7.36 µM
Cc1ccc(C(=O)/C=C/c2ccc3c(c2)OCCO3)c(O)c1 18.5 µM
COc1cc(OC)cc(C(=O)O/N=C(\N)c2ccccn2)c1 1.65 µM
O=C(Nc1ccc(NC(=O)c2cccs2)cc1)c1ccco1 8.26 µM
Cc1ccc(SC[C@H](c2ccccc2)N2CCN(C)CCC2=O)cc1 9.27 µM
COc1ccc(NC(=O)n2ncc3c(C)cccc32)cc1OC 7.36 µM
O=C(CCSc1ccccc1Cl)Nc1cccc([N+](=O)[O-])c1 11.7 µM
Cc1nc(NC(=S)NC(=O)c2cccs2)ccc1Br 14.7 µM
Cc1ccc2cc(CCNC(=O)c3cccs3)c(=O)[nH]c2c1C 2.93 µM
CN1N=C(C(=O)N2CCc3c([nH]c4ccccc34)C2c2ccccc2Cl)CCC1=O (stereo not drawn) 10.4 µM
CCc1ccc(C(=O)NC(=S)Nc2ccc3c(c2)OCCO3)cc1 2.07 µM
CN1CCN(/N=C/c2ccc(Br)cc2)CC1 14.7 µM
Clc1ccc(SCc2cn3ccccc3n2)cc1 4.65 µM
Cc1c(Br)c(C(=O)N2CCc3ccccc32)nn1C 5.21 µM
Cc1ccc(NC(=O)C(=O)c2ccc(C)cc2)cc1 2.93 µM
CCc1ccc(-n2nnc(-c3nc(-c4ccccc4)no3)c2C)cc1 1.17 µM
O=C(O)c1cc(N/N=C/c2cccc3ccccc23)ccc1Cl 3.29 µM
Cc1[nH]c2ccc(C(=O)N3CCCCC3)cc2c1C 2.07 µM
CCCCOc1ccc2c(c1)C(=O)c1cc(O)ccc1-2 5.85 µM
COC(=O)c1sccc1N/N=C/c1cccc(Oc2ccccc2)c1 1.85 µM
CC(C)(C)C(=O)Nc1nnc(CCc2ccccc2)s1 2.93 µM
O=C(Nc1cc2c(cc1Cl)OCCCO2)c1ccco1 3.69 µM

— PubChem BioAssay AID2289 (National Center for Advancing Translational Sciences (NCATS), 2010)
